Rows were chosen to be rich in hits. Some 4.5% of all compounds tested hit in one or more screens of this group.
DAX1 inh-1: inhibits human nuclear receptor DAX1. P51843. HEK293 Gal4-DAX1 luciferase reporter, luminescence. inhibition, % at 6.75 µM. hit rate 0.99% among 340,000. AID 504766;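 active = inhibition above the mean over all tested compounds plus 3 SD, cut at about 4.2% in these data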;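 also: inhibition shows as a rise in luminescence from relieved DAX1 repression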
Target sequence (P51843 207-470 limits assumed): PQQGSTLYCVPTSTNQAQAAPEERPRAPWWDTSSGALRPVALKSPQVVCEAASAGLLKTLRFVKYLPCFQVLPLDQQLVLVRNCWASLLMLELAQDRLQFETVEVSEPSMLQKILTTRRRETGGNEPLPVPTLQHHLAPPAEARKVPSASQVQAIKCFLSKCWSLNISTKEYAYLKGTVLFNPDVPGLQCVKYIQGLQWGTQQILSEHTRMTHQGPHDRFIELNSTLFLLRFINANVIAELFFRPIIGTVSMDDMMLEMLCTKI
hgDAF12 agonist: activates the H. glycines DAF-12 receptor ligand-binding domain; HEK293 GAL4-hgDAF12 UAS-luciferase reporter, agonist luminescence; normalized to butyrate control; hit rate 1.8% among 370,000; activation, % at 6.8 µM;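 active = activation above a cutoff set at the mean of all screened compounds plus 3 SD, cut at about 10% in these data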
FXN GAA850 act: increases GAA850 frataxin promoter reporter activity; activation, % at 6 µM; hit rate 0.56% among 360,000; AID 540364; HEK293 lucGAA850 FXN promoter luciferase reporter, 24 h; percent of 10 µM SAHA response;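 active = activation above the average of all compounds screened plus 3 SD, cutoff fixed separately per campaign, cut at about 7.5% in these data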
ssDAF-12 act: S. stercoralis DAF-12 activation, primary screen | HEK293 ssDAF-12/GRIP1 lit1-tk-luc reporter, luminescence; % of 3 µM dafachronic acid response | activation, % at 6.8 µM | hit rate 1% among 370,000 | AID 652126;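 active = activation above the mean over all tested compounds plus 3 SD, cut at about 0.9% in these data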
DAX1 inh-2: DAX1 (NR0B1) inhibition, primary screen. HEK293T StAR-luciferase reporter, SF-1/DAX-1 repression relief. inhibition, % at 6.8 µM. hit rate 1.1% among 370,000. AID 652010;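 active = inhibition above the mean over all tested compounds plus 3 SD, cut at about 3.6% in these data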;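 also: higher inhibition means more luminescence from relief of DAX-1 repression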
hcDAF12 agonist: activates DAF-12 receptor from parasite H. contortus. HEK293 hcDAF-12 lit1-tk-luc reporter, luminescence; 0% DMSO, 100% Δ7-dafachronic acid. activation, % at 6.8 µM. hit rate 1.4% among 370,000. AID 652067;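 active = activation above the mean of all tested compounds plus 3 SD, cut at about 5.5% in these data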
GAA30 counter: GAA30 FXN promoter activation counter-screen; shares compounds with FXN GAA850 act; HEK293 lucGAA30 FXN promoter luciferase, 24 h; DMSO = 0%, 5 µM ipriflavone = 100%; activation, % at 6 µM; hit rate 66% among 1,900; AID 588350;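 active = mean activation above the mean of solvent-only control wells plus 3 SD, cut at about 22% in these data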;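 also: counterscreen of GAA850 promoter hits where activity marks nonselective or luminescence artifacts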
FXN GAA850 conf: GAA850 FXN promoter activation confirmation | activation, % at 6 µM | shares compounds with FXN GAA850 act | HEK293 lucGAA850 FXN promoter luciferase reporter, 24 h; 100% = activation by SAHA | hit rate 86% among 1,900;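 active = mean activation above a set limit taken from the primary screen, cut at about 8% in these data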
Numbers stand for hits; - = inactive; . = not tested or not shown.

SMILES	DAX1 inh-1	hgDAF12 agonist	FXN GAA850 act	ssDAF-12 act	DAX1 inh-2	hcDAF12 agonist	GAA30 counter	FXN GAA850 conf
CC[C@@]12C(=O)N(c3cccc(Br)c3)C(=O)N1[C@H](c1ccc(Br)cc1)[C@@H]1C(=O)N(C(C)(C)C)C(=O)[C@@H]12	-	-	10.6	-	-	-	45.2	16.6
COc1ccc(-c2cc(-c3nnc(SCC(=O)Nc4ccccc4-c4ccccc4)n3N)[nH]n2)cc1	.	-	.	-	-	-	.	.
N#CCn1c2ccccc2c2nc3ccccc3nc21	-	-	9.3	-	-	-	51.8	18.3
COc1cccc(Cn2c(C(C)n3c(-c4cnccn4)nc4ccccc43)nc3ccccc32)c1 (stereo unspecified)	.	-	.	-	-	-	.	.
FC(F)(F)c1cc(CNC2CCC23CCC(c2ccccc2)CC3)ccc1Cl (stereo unspecified)	.	-	.	-	.	-	.	.
N#Cc1c(-c2ccccc2)cc(C2CC2)nc1N	-	-	8.3	-	-	-	-	9.5
CC(OC(=O)C1CC(=O)N(Cc2ccco2)C1)C(=O)Nc1cccc(C#N)c1 (stereo unspecified)	-	-	-	-	-	-	.	.
COc1ccc(N2C(=O)CC(N(CCc3ccc(OC)c(OC)c3)C(=S)Nc3ccccc3)C2=O)cc1 (stereo unspecified)	-	-	8.4	-	-	-	-	11
COc1ccc2c(c1)OC[C@H]1[C@H]2N2C(=O)CN(CCc3c[nH]c4ccccc34)C(=O)[C@@]2(C)[C@H]1c1ccccc1	-	-	7.8	-	-	-	21.9	17.8
COc1ccc(-c2nn3c(C4CCCCC4)nnc3s2)cc1OC	-	-	12.5	-	-	-	-	9.7
CS(=O)(=O)c1ncc(Cl)c(C(=O)Nc2ccc(OC(F)F)cc2)n1	-	.	68.4	.	.	.	-	-
CC1CCCN(c2nc3ccsc3c(=O)s2)C1 (stereo unspecified)	-	-	11.2	-	-	-	82.1	35.2
O=C1CCC[C@H]2C[C@H](NCc3cccc(Cl)c3)CC[C@]23CCCN13	.	-	.	-	.	-	.	.
CCOc1ccc(NC(=S)Nc2ccc(OCc3ccccc3)cc2)cc1	-	-	-	-	-	-	.	.
O=C(/C=C/Sc1ccccc1)c1ccc(Cl)cc1	-	-	11.6	-	-	-	86.3	58.5
CCn1c2ccccc2c2cc(NC(=O)COC(=O)c3cccc(F)c3)ccc21	.	-	.	-	-	-	.	.
Cc1ccc(NC(=O)NC2CCCCCCC2)cc1C	-	-	9.7	-	-	-	93	36
CC(C)(C)N1C(=O)[C@H]2[C@@H](c3ccc(Br)cc3)N3C(=O)N(c4cccc(Cl)c4)C(=O)[C@@]3(Cc3ccccc3)[C@H]2C1=O	-	-	11.9	-	-	-	-	14.1
O=C(NC(=S)NC1CCCCCCCCCCC1)c1cccnc1	-	-	-	-	-	-	.	.
Cc1cccc(C)c1NC(=O)CNC(=O)c1cnccn1	-	-	-	-	-	-	.	.
O=C(Oc1c(CN2CCOCC2)cc(Cl)c2cccnc12)c1ccccc1Cl	-	-	12.9	-	-	-	-	19.4
COc1ccc(NC(=O)c2cccnc2Nc2ccc(OC)cc2)cc1	-	-	-	-	-	-	.	.
N#CC(c1ccccc1)(c1ncc(C(F)(F)F)cc1Cl)N1CCOCC1 (stereo unspecified)	-	-	11	-	-	-	26	9.1
CC(=O)Nc1cccc(NC(=O)c2cccc3cccnc23)c1	-	-	-	-	-	-	.	.
CCOC(CN=c1nc(N(C)C)ss1)OCC	-	-	8.2	-	-	-	-	10
SMILES	DAX1 inh-1	hgDAF12 agonist	FXN GAA850 act	ssDAF-12 act	DAX1 inh-2	hcDAF12 agonist	GAA30 counter	FXN GAA850 conf
Cc1ccc(/C=N/NC(=O)c2cccs2)cc1[N+](=O)[O-]	-	-	8.3	-	-	-	102.7	41.8
Cc1cc(NS(=O)(=O)C2CCN(C(=O)Cc3ccc(Cl)c(Cl)c3)CC2)no1	.	-	.	-	-	-	.	.
Cc1ccccc1C(=O)N[C@H](C(=O)N1CCC[C@H]1C(=O)NC1CCCC1)c1ccccc1	.	-	.	-	-	-	.	.
CCOc1ccc(NC(=S)NC(=O)C2CCCC2)cc1	-	-	-	-	-	-	.	.
C=C1C(=O)[C@]23C[C@H]1CCC2[C@@]1(C)C(C[C@@H]3O)[C@](C)(C(=O)O)C[C@H](O)[C@@H]1O (stereo partly specified)	.	-	.	-	-	-	.	.
O=C(Nc1c(-c2ccccc2)nc2ncccn12)c1ccccc1	.	-	.	-	-	-	.	.
CCn1nc(C)c(Br)c1-c1nc(CS(=O)(=O)c2ccc(F)cc2)no1	-	-	-	-	-	-	.	.
COC(=O)C1=C(C(=O)OC)[C@]2([C@@H]3CC=CCN[C@@H](Cc4ccccc4)C(=O)N3Cc3ccccc3)C=C[C@H]1O2	-	-	9.1	-	-	-	-	-
CC(=O)Nc1ccc(-c2cc(-c3ccccc3)nc(-c3ccccc3)n2)cc1	-	-	-	-	-	-	.	.
CS(=O)(=O)Nc1ccc(C(=O)Nc2ccc3c(c2)OCCO3)cc1	-	.	.	.	.	.	.	.
OC1CCCN(c2c3c(nc4cc(-c5cccc(F)c5)nn24)CCCC3)C1 (stereo unspecified)	-	-	14.1	-	-	-	91.5	31.6
S=C(NC12CC3CC(CC(C3)C1)C2)N1CCCC1	-	-	9.4	-	-	-	26.6	10.8
COc1cccc(C(=O)Nc2nnc(-c3ccccc3)s2)c1	-	-	8.0	-	-	-	79.8	34.8
Nc1ccc(C2=Nc3cccc4cccc(c34)N2)cc1	-	-	-	-	-	-	.	.
CC(=O)O[C@@H]1CCC[C@@]2(C(=O)Nc3ccccc32)[C@H]1NC(=O)C(C)C	.	-	.	-	-	-	.	.
Cn1/c(=N\NC(=O)c2ccccc2Cl)sc2ccccc21	-	11.9	8.1	-	-	-	103.6	26.9
Cc1ccc(NC(=O)Nc2ccc(Cl)cn2)cc1	-	-	8.2	-	-	-	93.8	31.8
c1cnc(SCC2CCCCC2)c(-c2nc3ccccc3[nH]2)c1	.	-	.	-	-	-	.	.
O=C(NCc1ccccc1)c1cc(-c2cccs2)on1	-	-	-	-	-	-	.	.
COc1ccc(OC)c(Nc2nc(=O)c3cccnc3s2)c1	-	.	-	.	.	.	.	.
CC1=C([N+](=O)[O-])C(c2cccc(Br)c2)C2=C(N1)c1ccccc1C2=O (stereo unspecified)	-	-	15	-	-	-	-	35
c1ccc2nc3c(nc2c1)c1ccccc1n3CCN1CCOCC1	-	-	12.0	-	-	-	52.1	24.3
S=c1[nH]nc(-c2ccco2)n1/N=C/C(Cl)=C/c1ccccc1	-	-	8.0	-	-	-	78	32
COc1ccc(N2CCN(C(=O)c3ccc4nc(N5CCCCC5)sc4c3)CC2)cc1	-	-	-	-	-	-	.	.
c1ccc(-c2ccc3nnnn3n2)cc1	-	-	-	-	-	-	.	.
O=C(O)CSc1nc2c(c(C(F)(F)F)n1)CCc1ccccc1-2	-	-	-	-	-	-	.	.

Source: PubChem BioAssay
